Compound activity as filed in PubChem BioAssay.
Sampled rows, rich in hits. Any-hit rate of the full collection: about 1.4%.
p53 reactivator = qHTS assay for re-activators of p53 using a Luc reporter | Potency, µM (highest dose often 92.2 µM), actives largely listed as activators | AID 504706, 2011 | 320,000 compounds, 0.063% hits | H1299 p53-A138V BP100-luciferase reporter, luminescence, 24 h; further: nearly all actives have a fitted effect of over 45% in size
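H1299 (p53-null), stable ts p53-A138V + BP100-Luc; 1000 cells/well, Opti-MEM/10% FBS; cpd 4 pt, 1:5; 24 h, 37 deg C, 5% CO2; detection reagent 10 min RT; luminescence.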
12-LOX inh = Primary qHTS assay for inhibitors of human arachidonate 12S-lipoxygenase (ALOX12): Round 2. Polyunsaturated fatty acid lipoxygenase ALOX12 (Homo sapiens), P18054. purified 12hLO, xylenol orange hydroperoxide absorbance. Potency, µM (highest dose often 108 µM), hits mostly inhibitors. 580,000 compounds, 1.1% hits. AID 1671190, 2021
Target sequence (P18054 whole entry, looked up): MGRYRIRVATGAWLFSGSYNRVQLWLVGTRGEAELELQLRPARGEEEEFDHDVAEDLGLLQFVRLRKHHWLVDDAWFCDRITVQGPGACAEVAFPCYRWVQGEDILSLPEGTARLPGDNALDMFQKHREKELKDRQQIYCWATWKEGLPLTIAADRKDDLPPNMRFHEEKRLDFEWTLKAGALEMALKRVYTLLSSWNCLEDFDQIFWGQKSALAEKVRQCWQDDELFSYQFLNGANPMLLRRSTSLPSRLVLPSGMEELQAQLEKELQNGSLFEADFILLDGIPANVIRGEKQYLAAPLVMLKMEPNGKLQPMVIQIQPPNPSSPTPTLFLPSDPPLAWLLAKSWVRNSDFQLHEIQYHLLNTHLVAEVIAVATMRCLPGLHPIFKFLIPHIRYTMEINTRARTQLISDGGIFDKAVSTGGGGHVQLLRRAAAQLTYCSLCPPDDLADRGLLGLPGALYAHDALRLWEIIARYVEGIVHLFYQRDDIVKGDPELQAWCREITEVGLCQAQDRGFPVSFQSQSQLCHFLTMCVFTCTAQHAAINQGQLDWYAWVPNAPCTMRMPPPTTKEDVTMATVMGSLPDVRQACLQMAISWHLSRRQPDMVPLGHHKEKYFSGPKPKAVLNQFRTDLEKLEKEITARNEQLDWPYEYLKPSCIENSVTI
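Hydroperoxide product was detected by ferrous iron/xylenol orange as the 573 to 405 nm absorbance ratio. Arachidonic acid at 40 uM (final) was turned over for 30 min at room temperature by 150 nM human 12hLO, pH 7.0 Hepes buffer, after 15 min compound preincubation.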
ASM inhibitor = Inhibitors of Secretory Acid Sphingomyelinase (S-ASM): qHTS; Potency, µM (top dose mostly 57.5 µM), actives largely listed as inhibitors; AID 504937, 2011; 340,000 compounds, 0.006% hits; Sphingomyelin phosphodiesterase (Homo sapiens), P17405; placental ASM, HMU-PC fluorogenic substrate, 60 min
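Human placenta-derived ASM enzyme was preincubated with compound for 10 minutes at room temperature, then given fluorogenic substrate HMU-PC0 (9 uM final) for 60 minutes at 37 °C; a pH 10 stop preceded fluorescence reading at Ex 386/Em 447 nm.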
CCT modulator = High-Throughput Screening for Modulators of Cytosolic Chaperonin Activity; AID 651819, 2012; purified chaperonin ATPase assay, HTRF ADP detection, 30 min; 360,000 compounds, 0.3% hits; activity change, % (test concentration not listed), hits read low; in the data active means activity change below about -30%
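TRiC at 40 or 20 nM final (batch-dependent) in 30 mM Tris pH 7.4, 100 mM KCl, 5 mM MgCl2, 1 mM DTT, with compound at single 76 uM and 10 uM ATP, 30 min at 37 deg C. ADP detected by HTRF Transcreener, 665/615 ratio.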
MmCpn inh = Inhibitors of TCP-1 ring complex (TRiC) of Methanococcus maripaludis (MmCpn): qHTS; purified Mm-Cpn ATPase, ADP Transcreener TR-FRET; Chaperonin Mm-Cpn (Methanococcus maripaludis); AID 504842, 2011; Potency, µM (series often up to 76.9 µM), actives largely listed as inhibitors; 330,000 compounds, 0.031% hits; further: nearly all actives have a fitted effect of over 80% in size
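25 nM Mm-CPN + cpd, 10 min 37°C; + 10 uM ATP, 30 min 37°C; buffer 30 mM Tris pH 7.4, 100 mM KCl, 5 mM MgCl2, 1 mM DTT; Transcreener ADP HTRF detection 30 min RT.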
PINK1 modulator = A Quantitative High throughput Screen to Identify Chemical Modulators of PINK1 Expression. PINK1 immunofluorescence, high-content cytometry, 24 h. Potency, µM (series often up to 76.6 µM), hits mostly activators. 410,000 compounds, 0.2% hits. AID 624263, 2012; active means well fitted activation curve with a large enough effect; inconclusive means small, poorly fitted or top-dose-only effect; cell line not stated here; further: nearly all actives have a fitted effect of over 65% in size
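Compound titrations (5 concentrations, 24 h) on a stable cell line; DMSO and CCCP controls. Endpoint: fixed-cell PINK1 immunofluorescence with mitochondrial, cell and nuclear markers, scanned by microplate cytometer.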
Each line names hits and unclear results; the compound was inactive in the other large screens; ! = repeats disagree. Unless noted, the call rests on the fitted dose curve; in most records, active means well fitted curve in the direction sought with a large enough effect; inconclusive means small, poorly fitted or top-dose-only effect, or another doubt; inactive means no such curve, though single readings can be large; an effect the other way counts as inactive or inconclusive.

c1ccc(Cn2nnc3c(N4CCOCC4)ncnc32)cc1	none
COc1ccc(C)cc1NC(=O)c1sc2ncnc(N3CCN(c4ccccn4)CC3)c2c1C	CCT modulator -138.9
CCCCn1c(O)c(C2=Nc3ccccc3SC(c3ccc(O)cc3)C2)c(=O)[nH]c1=O (configuration not stated)	12-LOX inh 28.2µM (no result: p53 reactivator, ASM inhibitor, CCT modulator, MmCpn inh, PINK1 modulator)
COc1ccc(Sc2ccc(/C=C3\C(=O)NN(c4ccccc4)C3=O)o2)cc1	12-LOX inh 28.2µM
COc1cc(/C=N/n2cnnc2)ccc1OS(=O)(=O)c1ccccc1[N+](=O)[O-]	none (no result: ASM inhibitor)
CCc1c(C)sc(NC(C)=O)c1C#N	12-LOX inh 31.6µM (no result: p53 reactivator, ASM inhibitor, CCT modulator, MmCpn inh, PINK1 modulator)
CN(C)c1ccc(/C=C/c2cc[n+](C)c3ccc4ccccc4c23)cc1	PINK1 modulator 4.47µM (no result: p53 reactivator, 12-LOX inh, ASM inhibitor, CCT modulator, MmCpn inh)
COc1ccc(C(CC(=O)N2CCCC2)c2c(OC)cc(OC)c3c(-c4ccccc4)cc(=O)oc23)cc1 (configuration not stated)	12-LOX inh inconclusive
CC(C)NC(=O)N1CC2ON=C(C(=O)N(C)C)C2C1 (configuration not stated)	none (no result: p53 reactivator, ASM inhibitor, CCT modulator, MmCpn inh, PINK1 modulator)
c1ccc2c(c1)nnn2Cc1nnc2sc(-c3ccc4c(c3)OCCO4)nn12	12-LOX inh inconclusive
CN(CC(=O)Nc1ccccc1C(F)(F)F)C(=O)CSc1nccn1-c1cccc(F)c1	none (no result: p53 reactivator, ASM inhibitor, CCT modulator, MmCpn inh, PINK1 modulator)
CCC(=O)c1ccccc1OCCCN1CCC(Cc2ccccc2)CC1	12-LOX inh 6.31µM, PINK1 modulator inconclusive (no result: p53 reactivator)
O=c1cc(CN2CCN(c3ccccc3F)CC2)c2cc(O)ccc2o1	none (no result: p53 reactivator, ASM inhibitor, CCT modulator, MmCpn inh, PINK1 modulator)
O=C(CSC1CCCCC1)N1CCN(c2ccccc2)CC1	12-LOX inh inconclusive
COc1ccc(C(=O)C[n+]2ccc3c(c2)nc(-c2ccccc2)n3C)cc1	CCT modulator -36
C[n+]1c2n(c3ccccc31)N=C(c1ccc(Cl)cc1)CS2	PINK1 modulator inconclusive
COc1ccc2c(c1)NC(c1cc(Cl)cc(Cl)c1O)c1cccn1-2 (configuration not stated)	12-LOX inh 32µM
Clc1cccc(C2Nc3cccc4cccc(c34)N2)c1	p53 reactivator inconclusive, 12-LOX inh 3.5µM
O=S(=O)(c1ccc(-c2csc(Nc3ccccc3)n2)cc1)N1CCOCC1	none (no result: p53 reactivator, ASM inhibitor, CCT modulator, MmCpn inh, PINK1 modulator)
O=C(O)c1c2c(nc3ccccc13)/C(=C/c1ccccc1[N+](=O)[O-])CCC2	12-LOX inh inconclusive
O=C(Nc1ccc2c(c1)OCO2)c1cnccn1	none
S=c1[nH]nc(CSCc2ccccc2Cl)n1C1CCCCC1	12-LOX inh 45µM
CCCCN(CC)CCCNC(=O)c1cn(CC)c2ccc(S(=O)(=O)N3CCc4ccccc4C3)cc2c1=O	none
Cc1sc2nc(SCc3noc(C(C)(C)C)n3)n(C)c(=O)c2c1C	none (no result: p53 reactivator, ASM inhibitor, CCT modulator, MmCpn inh, PINK1 modulator)
CCCCN(C)CCCNC(=O)c1cn(C)c2ccc(S(=O)(=O)N(C)C3CCCCC3)cc2c1=O	CCT modulator -54.0
Cc1ccc2c(C)c(C(=O)NCCN3CCCC(O)C3)oc2c1C (configuration not stated)	CCT modulator -38
c1ccc(-c2nn3c(Cn4nnc5ccccc54)nnc3s2)cc1	12-LOX inh 14µM (no result: PINK1 modulator)
CCN(c1ccccc1)S(=O)(=O)c1ccc(C(=O)NC2CCCCCC2)cc1	none (no result: p53 reactivator, ASM inhibitor, CCT modulator, MmCpn inh, PINK1 modulator)
O=C(CSc1ccc2c(c1)OCCCO2)Nc1cccc2ccccc12	12-LOX inh 16µM (no result: p53 reactivator, ASM inhibitor, CCT modulator, MmCpn inh, PINK1 modulator)
